The values that follow come from PubChem BioAssay (Tox21).

SMILES strings stand for the structures. Results filed as inconclusive are left out. Where a structure was tested more than once in an assay, its records may differ in their call. Active and inactive are the calls of the source. Unless noted, calls come from the whole dose curve.

The nature of test [1]: Nuclear factor erythroid 2-related factor 2/antioxidant responsive element (Nrf2/ARE) small molecule agonists: qHTS cell viability counter screen in human keratinocytes (AID 1919968; active = well fitted curve in the direction sought with a large enough effect in the repeat runs; an effect the other way counts as inactive or inconclusive; note: nearly all actives have a fitted effect of over 55% in size). Put shortly:
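Seed 1,500 KeratinoSens cells per well, then incubate 5 h at 37 C/5% CO2. Add compounds in DMSO and incubate 23 h. Add CellTiter-Fluor, wait 1 h and read fluorescence.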
On the technique in general: qHTS replaces the single test concentration by a dilution series.

Test [2] is described as follows: Nuclear factor erythroid 2-related factor 2/antioxidant responsive element (Nrf2/ARE) small molecule agonists: luciferase reporter gene qHTS assay in human keratinocytes (AID 1919969). Note: nearly all actives have a fitted effect of over 35% in size. Note: potency is the fitted concentration of half-maximal effect. For orientation: A reporter such as luciferase makes a cellular process visible.
For test [3], the target named is Gonadotropin-releasing hormone receptor (Homo sapiens) (UniProt P30968). As to the kind of experiment: Human gonadotropin-releasing hormone receptor (GnRHR) small molecule agonists, calcium flux assay in GnRHR-HEK293 cells (AID 1920063). Note: nearly all actives have a fitted effect of over 35% in size. The method in brief:
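Cells: HEK293 stably expressing human GnRHR. Steps: overnight (18 h) culture, 1 h calcium dye loading at 37 C, compound addition, kinetic fluorescence read at 480/540 nm. Each compound tested at 15 concentrations in triplicate.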

In test [4] the target is KiSS-1 receptor (Homo sapiens) (UniProt Q969F8). As to the kind of experiment: Human kisspeptin (KISS1R) small molecule agonists, calcium flux assay in KISS1R-HEK293 cells (AID 1920064; active = well fitted curve in the direction sought with a large enough effect in the repeat runs; an effect the other way counts as inactive or inconclusive). The method in brief: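 Cells plated and incubated 18 h; dye added, 1 h at 37 C; compounds in DMSO pinned in; signal read at 480/540 nm every second for 3 min. Each compound tested at 15 concentrations in triplicate.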
For orientation: Calcium assays in cells follow changes in intracellular calcium, usually with a dye or a luminescent sensor.

A short description of test [5]: G protein-coupled receptor (GPCR) small molecule agonists, calcium flux assay: HEK293 wild type cell line counter screen (AID 1920065). Put shortly: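 Counter-screen of the Tox21 10K library for non-specific calcium release: dye-loaded cells received compounds in DMSO and were monitored by kinetic fluorescence (480/540 nm, 3 min). Fifteen concentrations, run in triplicate.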

A short description of test [6]: p53 small molecule agonists, cell-based qHTS assay with human liver microsomes (AID 1963577).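 Note: p53 response element beta-lactamase reporter cells with liver microsomes plus NADPH.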 Put shortly: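 p53RE-bla cells; 5 h settle, 37 C/5% CO2; cpd + HLM 0.5 mg/mL + NADPH 0.5 mg/mL (final); 16 h 37 C; LiveBLAzer 2 h RT dark; fluorescence readout.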
Test [7] can be described thus: p53 small molecule agonists, cell-based qHTS assay with rat liver microsomes (AID 1963578). The method in brief: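 Rat liver microsome activation: microsomes 0.5 mg/mL, NADPH 0.5 mg/mL final; p53RE-bla cells, 16 h 37 C; LiveBLAzer readout, 2 h RT dark.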
Test [8] is described as follows: p53 small molecule agonists, cell-based qHTS assay with human liver microsomes: qHTS cell viability counter screen (AID 1963579). Note: nearly all actives have a fitted effect of over 45% in size. The method in brief: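 Luminescent CellTiter-Glo read-out, 30 min at room temperature, gauged cytotoxicity in p53RE-bla cells exposed 16 h at 37 C to DMSO-dissolved compounds with metabolic activation by human liver microsomes and NADPH, each 0.5 mg/mL final.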

Test [9] in a line: p53 small molecule agonists, cell-based qHTS assay with rat liver microsomes: qHTS cell viability counter screen (AID 1963580). Note: nearly all actives have a fitted effect of over 45% in size. Put shortly: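 p53RE-bla HCT-116 cells were exposed 16 h at 37 C to compounds with rat liver microsomes (0.5 mg/mL) and NADPH (0.5 mg/mL). Viability was measured in the same wells as ATP content by CellTiter-Glo luminescence.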
Test [10] is described as follows: p53 small molecule agonists, cell-based qHTS assay: qHTS cell viability counter screen (AID 1963581). Note: nearly all actives have a fitted effect of over 45% in size. The method in brief:
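Cells: HCT-116 with p53 response element-driven beta-lactamase. Treatment: 16 h, 37 C, compounds in DMSO. Read: CellTiter-Glo luminescence after 30 min RT.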

Test [11] can be described thus: p53 small molecule agonists, cell-based qHTS assay (AID 1963582; active = well fitted activation curve with a large enough effect in the signal ratio in the repeat runs, not every such curve was filed as active; the % refers to the signal ratio). The method in brief:
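Quantitative HTS in p53RE-bla cells: after a 5 h settling period, compounds delivered in DMSO were left on cells for 16 h at 37 C, and reporter induction was measured as fluorescence following 2 h substrate loading.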

Test [12] has as its target 5-hydroxytryptamine receptor 2A (Homo sapiens) (UniProt P28223). As to the kind of experiment: 5-hydroxytryptamine receptor 2A (HTR2A) small molecule antagonists, cell-based qHTS assay (AID 1963586). Note: nearly all actives have a fitted effect of over 45% in size. The method in brief:
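Antagonist-mode intracellular calcium assay: DOI (4 nM) added after 5 min compound pre-incubation at room temperature to dye-loaded HTR2A-CHO cells. Fluorescence followed for 3 min, sampled every second.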

For test [13] the target is unchanged. Description: 5-hydroxytryptamine receptor 2A (HTR2A) small molecule agonists, cell-based qHTS assay (AID 1963587). Note: nearly all actives have a fitted effect of over 30% in size. The method in brief:
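CHO cells stably expressing human HTR2A, plated 18 h, loaded with calcium dye 1 h at 37 C. Agonist mode: compounds added and intracellular calcium fluorescence recorded kinetically for 2 min at 1 sec intervals.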

Test [14] concerns the target Muscarinic acetylcholine receptor M1 (Homo sapiens) (UniProt P11229). As to the kind of experiment: Cholinergic receptor muscarinic 1 (CHRM1) small molecule antagonists, cell-based qHTS assay (AID 1963588). Note: nearly all actives have a fitted effect of over 40% in size. Put shortly: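 CHRM1-CHO calcium-flux assay, antagonist mode. Cells were seeded 18 h, dye-loaded 1 h at 37 C and given compound for 5 min at RT, then acetylcholine was added at 50nM. FDSS fluorescence was read 3 min; 15 concentrations, three runs.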

For test [15] the target is unchanged. Description: Cholinergic receptor muscarinic 1 (CHRM1) small molecule agonists, cell-based qHTS assay (AID 1963589). Note: nearly all actives have a fitted effect of over 35% in size. The method in brief:
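Agonist-mode qHTS in CHO cells stably carrying human muscarinic M1. Intracellular calcium is tracked by fluorescence every second after compound transfer; each compound runs at 15 concentrations in three independent runs.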

Test [16] is described as follows: cAMP Responsive Elements (CRE) small molecule agonists, cell-based qHTS assay (AID 1963590). Put shortly: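 Agonist mode qHTS in CRE-bla HEK 293T cells: compounds dosed from DMSO for 3 h at 37 C/5% CO2, followed by LiveBLAzer B/G FRET substrate for 2 h at room temperature.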
A short description of test [17]: cAMP Responsive Elements (CRE) small molecule antagonists, cell-based qHTS assay (AID 1963591; active = well fitted inhibition curve with a large enough effect in the signal ratio in the repeat runs, not every such curve was filed as active; the % refers to the signal ratio). The method in brief:
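Antagonist mode: test compounds are co-incubated with the adenylyl cyclase activator NKH477 (0.25 uM final) on CRE-bla HEK293T cells for 3 h at 37 °C, followed by LiveBLAzer substrate loading.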

For test [18], the target named is Beta-2 adrenergic receptor (Homo sapiens) (UniProt P07550). Description: Adrenergic beta2 receptor (ADRB2) small molecule antagonists, cell-based qHTS assay (AID 1963592). Note: series mostly up to about 92 µM; nearly all actives have a fitted effect of over 50% in size. The method in brief: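 Cells (CHO, stable ADRB2 overexpression) incubated 18-20hr at 37C; compounds added from DMSO; agonist mix (1nM isoproterenol, 100uM IBMX, 25uM Ro-20-1724) added; 0.5hr RT; d2-cAMP and anti-cAMP-cryptate added; 1hr RT; 665/615 nm read.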

For test [19], the target named is D(2) dopamine receptor (Homo sapiens) (UniProt P14416). As to the kind of experiment: Dopamine D2 receptor (DRD2) small molecule agonists, cell-based qHTS assay (AID 1963594). Note: nearly all actives have a fitted effect of over 35% in size. Put shortly: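 HEK293 cells stably expressing human DRD2, pre-treated with PDE inhibitor Ro20-1724 (0.1 mM final) and compound 10 min at room temperature, then stimulated with NKH477 (200nM […]) for 30 min. cAMP read by HTRF (665/620 nm).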

The target is the same in test [20]. Description: Dopamine D2 receptor (DRD2) small molecule antagonists, cell-based qHTS assay (AID 1963595; active = well fitted inhibition curve with a large enough effect in the signal ratio in the repeat runs, with a control signal flat; the % refers to the signal ratio). The method in brief:
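HEK293 cells stably expressing DRD2 were preincubated with 0.1 mM Ro20-1724, then with compound for 10 min at room temperature. Cells were stimulated with 200 nM NKH477 plus 12 nM quinpirole for 30 min, and cAMP was read by HTRF.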

Sequence of D(2) dopamine receptor (Homo sapiens) (P14416 whole entry, looked up): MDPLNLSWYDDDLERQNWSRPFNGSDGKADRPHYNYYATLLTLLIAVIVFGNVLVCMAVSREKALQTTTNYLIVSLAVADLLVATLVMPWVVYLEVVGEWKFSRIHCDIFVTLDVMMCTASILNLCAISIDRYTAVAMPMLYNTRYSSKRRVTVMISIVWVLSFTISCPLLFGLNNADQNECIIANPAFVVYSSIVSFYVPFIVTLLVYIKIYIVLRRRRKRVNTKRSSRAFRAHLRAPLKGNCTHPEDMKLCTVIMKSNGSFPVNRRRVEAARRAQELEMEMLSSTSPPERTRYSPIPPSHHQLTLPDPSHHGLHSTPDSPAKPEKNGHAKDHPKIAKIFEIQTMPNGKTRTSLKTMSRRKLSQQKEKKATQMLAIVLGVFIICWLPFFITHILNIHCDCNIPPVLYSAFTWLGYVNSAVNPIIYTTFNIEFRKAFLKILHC
Sequence of 5-hydroxytryptamine receptor 2A (Homo sapiens) (P28223 whole entry, looked up): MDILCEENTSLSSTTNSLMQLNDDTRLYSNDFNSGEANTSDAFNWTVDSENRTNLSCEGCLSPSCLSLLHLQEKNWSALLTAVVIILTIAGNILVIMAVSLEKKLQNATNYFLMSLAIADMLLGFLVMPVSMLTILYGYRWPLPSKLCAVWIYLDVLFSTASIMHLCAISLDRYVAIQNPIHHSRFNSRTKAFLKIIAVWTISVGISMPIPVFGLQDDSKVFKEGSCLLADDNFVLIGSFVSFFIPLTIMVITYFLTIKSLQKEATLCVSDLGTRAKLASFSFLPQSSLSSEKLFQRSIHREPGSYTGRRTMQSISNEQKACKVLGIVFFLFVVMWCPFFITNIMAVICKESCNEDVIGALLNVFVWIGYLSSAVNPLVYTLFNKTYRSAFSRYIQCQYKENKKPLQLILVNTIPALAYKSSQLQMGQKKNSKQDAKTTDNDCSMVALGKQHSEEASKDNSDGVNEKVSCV
Sequence of Beta-2 adrenergic receptor (Homo sapiens) (P07550 whole entry, looked up): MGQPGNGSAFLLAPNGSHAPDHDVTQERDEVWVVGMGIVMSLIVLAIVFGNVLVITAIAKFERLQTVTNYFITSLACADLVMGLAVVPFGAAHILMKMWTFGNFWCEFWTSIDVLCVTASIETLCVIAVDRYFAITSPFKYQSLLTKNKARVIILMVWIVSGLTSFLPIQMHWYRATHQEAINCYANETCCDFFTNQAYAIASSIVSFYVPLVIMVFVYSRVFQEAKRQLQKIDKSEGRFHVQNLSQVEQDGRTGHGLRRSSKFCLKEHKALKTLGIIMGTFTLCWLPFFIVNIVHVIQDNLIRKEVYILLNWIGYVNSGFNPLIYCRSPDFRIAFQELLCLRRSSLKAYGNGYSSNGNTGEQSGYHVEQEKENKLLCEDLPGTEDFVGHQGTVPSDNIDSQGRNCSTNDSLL
Sequence of KiSS-1 receptor (Homo sapiens) (Q969F8 whole entry, looked up): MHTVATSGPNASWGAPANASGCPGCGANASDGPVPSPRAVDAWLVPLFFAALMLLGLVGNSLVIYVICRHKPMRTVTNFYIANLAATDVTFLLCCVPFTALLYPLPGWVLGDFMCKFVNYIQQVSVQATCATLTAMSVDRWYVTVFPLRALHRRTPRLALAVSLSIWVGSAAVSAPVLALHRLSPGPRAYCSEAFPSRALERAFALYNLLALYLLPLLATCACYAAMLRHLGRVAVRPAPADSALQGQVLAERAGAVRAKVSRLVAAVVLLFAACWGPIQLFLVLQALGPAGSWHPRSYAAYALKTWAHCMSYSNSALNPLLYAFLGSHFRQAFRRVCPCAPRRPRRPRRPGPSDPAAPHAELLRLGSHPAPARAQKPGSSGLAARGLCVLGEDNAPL
Sequence of Muscarinic acetylcholine receptor M1 (Homo sapiens) (P11229 whole entry, looked up): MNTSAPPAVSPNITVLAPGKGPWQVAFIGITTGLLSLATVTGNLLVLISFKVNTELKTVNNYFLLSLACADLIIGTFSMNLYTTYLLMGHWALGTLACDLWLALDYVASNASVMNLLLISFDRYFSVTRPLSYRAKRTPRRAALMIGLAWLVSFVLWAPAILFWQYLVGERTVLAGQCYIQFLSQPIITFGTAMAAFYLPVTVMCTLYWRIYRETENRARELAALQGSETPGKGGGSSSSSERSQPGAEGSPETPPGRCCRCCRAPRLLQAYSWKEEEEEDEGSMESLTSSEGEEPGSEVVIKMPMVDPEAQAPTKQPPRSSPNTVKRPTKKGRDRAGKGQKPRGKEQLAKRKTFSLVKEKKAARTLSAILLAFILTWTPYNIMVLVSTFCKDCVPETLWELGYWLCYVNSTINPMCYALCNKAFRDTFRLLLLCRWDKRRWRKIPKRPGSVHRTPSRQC
Sequence of Gonadotropin-releasing hormone receptor (Homo sapiens) (P30968 whole entry, looked up): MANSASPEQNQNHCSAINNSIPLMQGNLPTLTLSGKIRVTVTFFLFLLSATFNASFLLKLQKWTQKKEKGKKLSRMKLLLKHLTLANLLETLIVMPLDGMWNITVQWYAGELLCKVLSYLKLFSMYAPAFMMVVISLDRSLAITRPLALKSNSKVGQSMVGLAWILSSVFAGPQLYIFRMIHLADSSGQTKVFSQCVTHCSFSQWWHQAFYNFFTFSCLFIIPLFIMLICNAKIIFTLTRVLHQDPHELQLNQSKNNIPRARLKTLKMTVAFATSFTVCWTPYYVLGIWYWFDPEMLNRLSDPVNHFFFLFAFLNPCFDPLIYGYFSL

Regarding `C#CCOC(=O)/C=C(C)/C=C/CC(C)CCCC(C)C` (stereo not drawn), the Potency entry in test [1], in test [2], in [3], in test [4], in test [5] and in test [6] was “inactive” throughout. The Potency result in [7], in [8], in test [9], in test [10], in test [11] and in test [12] was “inactive” in each case. The Potency entry in test [13], in test [14], in test [15], in test [16], in test [17] and in [18] was “inactive” in each case. The Potency result in test [19] and in [20] was “inactive” in each case.
Consider `CNC(=S)S`, for which the Potency result in test [1], in [2], in test [3], in [4], in test [5] and in test [6] was “inactive” in each case. The Potency result in test [7], in test [8], in [9], in [10], in test [11] and in [12] was “inactive” in each case. Besides, the Potency result in [13], in test [14], in [15], in [16], in test [17] and in test [18] was “inactive” in each case. Besides, the Potency entry in test [20] is “inactive”.
`Cc1ccc2c(C)cccc2c1`: the Potency result in test [1], in test [2], in test [3], in test [4], in test [5] and in test [6] was “inactive” in each case. For the same compound, the Potency result in [7], in test [8], in test [9], in [10], in test [11] and in test [12] was “inactive” each time. Further, the Potency entry in test [13], in [14], in test [15], in test [16], in [17] and in test [18] was “inactive” throughout. Further, the Potency result in [19] and in test [20] was “inactive” throughout.
`COc1ccc2c3c1O[C@H]1[C@@H](O)C=C[C@H]4[C@@H](C2)N(C)CC[C@@]341`: the Potency result in test [1], in test [3], in test [4], in test [5], in test [6] and in test [7] was “inactive” in each case. Also, the Potency result in test [8], in [9], in test [10], in [11], in test [12] and in test [13] was “inactive” each time. Besides, the Potency entry in test [14], in test [15], in [16], in [17], in [18] and in [19] was “inactive” each time. Also, the Potency entry in test [20] was “inactive”. Further, the Potency in [2] is 23.9 µM (active) and inactive.
For `O=C1C=CC(=O)C=C1`, the Potency entry in test [1], in test [2], in [3], in test [4], in test [5] and in test [6] was “inactive” in each case. In addition, the Potency result in [7], in [8], in test [9], in test [10], in test [11] and in test [12] was “inactive” each time. Further, the Potency entry in test [13], in [14], in [15], in test [16], in test [17] and in test [18] was “inactive” in each case. In test [20], the Potency result is “inactive”.
For the compound `CN(C)CCc1ccc(O)cc1`, the Potency result in [1], in test [2], in [3], in test [4], in test [5] and in test [6] was “inactive” each time. Further, the Potency entry in test [7], in test [8], in [9], in test [10], in test [11] and in test [12] was “inactive” each time. Besides, the Potency entry in test [13], in [14], in [15], in test [16], in test [17] and in test [18] was “inactive” in each case. The Potency result in [19] and in test [20] was “inactive” each time.
`O=C(Cl)OCc1ccccc1`: the Potency entry in test [1], in [2], in [3], in test [4], in test [5] and in [6] was “inactive” throughout. For the same compound, the Potency result in [7], in test [8], in [9], in test [10], in [11] and in test [12] was “inactive” throughout. The Potency entry in [13], in [14], in [15], in test [16], in test [17] and in test [18] was “inactive” each time. For the same compound, the Potency result in test [19] and in [20] was “inactive” throughout.
As to `Nn1cnnc1`, the Potency result in [1], in test [2], in test [3], in test [4], in [5] and in [6] was “inactive” throughout. In addition, the Potency result in test [7], in [8], in test [9], in test [10], in [11] and in test [12] was “inactive” in each case. The Potency result in test [13], in test [14], in [15], in test [16], in test [17] and in test [18] was “inactive” in each case. Moreover, the Potency result in test [19] and in test [20] was “inactive” each time.
